The values that follow come from PubChem BioAssay (NCI).

Among the test systems are RPMI-8226 leukemia; OVCAR-8 ovarian; OVCAR-5 ovarian; OVCAR-4 ovarian; SK-OV-3 ovarian; IGROV1 ovarian; HS 578T breast; T-47D breast; BT-549 breast; MDA-MB-435 melanoma; SW-620 colon; MCF7 breast; HCT-116 colon; KM12 colon; NCI/ADR-RES ovarian; HCC-2998 colon; OVCAR-3 ovarian.
Assay in all cases: NCI-60 one-dose screen, 48 h (100 = growth as untreated, 0 = no growth, -100 = all killed)
Settings in all cases: 10 µM unless noted

Compounds without any hit were thinned out: in the full panel of roughly 83,000, 20% have a hit.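 Note: values are percent growth. 100 is the growth of untreated cells, values between 100 and 0 indicate rising inhibition; between -100 and 0 indicates cell death.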 Values without a mark were called inactive. The source made the active and inactive calls. How the source made its calls: active means growth percent below 10; inactive means the rest.

Turning to `c1cncc(-c2cn3nc(-c4c[nH]c5ccccc45)sc3n2)c1`, the growth with RPMI-8226 leukemia is 63.1%; in the assay on OVCAR-8 ovarian, 52.2%; in the assay on OVCAR-5 ovarian it was 43.4%; with OVCAR-4 ovarian it was 83.3%; in the assay on SK-OV-3 ovarian it was 86.2%; with IGROV1 ovarian, 59.8%. Moreover, the growth in the assay with HS 578T breast is 57.8%; in the assay with T-47D breast, 69.7%; with BT-549 breast, 33.3%; in the assay on MDA-MB-435 melanoma it was -38% (active); in the assay with SW-620 colon, 28.6%; in the assay with MCF7 breast, 34.7%. The values for the growth in the assay on HCT-116 colon and with KM12 colon were 28.8% and 26.6%, respectively.

As for `C=CCn1c(SCC(=O)Nc2cccc(C(=O)/C=C/c3cccc([N+](=O)[O-])c3)c2)nc2ccccc2c1=O`, the growth in the assay with RPMI-8226 leukemia was 17%; in the assay on OVCAR-8 ovarian, 94.2%; with OVCAR-5 ovarian, 92.5%; in the assay on OVCAR-4 ovarian, 92%; in the assay with IGROV1 ovarian it was 96.8%; with HS 578T breast, 91.9%. For the same compound, the growth was 95.7% in the assay with NCI/ADR-RES ovarian; 79.1% with T-47D breast; 111% with BT-549 breast; 98.4% with MDA-MB-435 melanoma; 62% in the assay on SW-620 colon; 33.2% in the assay with MCF7 breast. The growth in the assay with HCT-116 colon was 8.94% (active); in the assay with HCC-2998 colon it was 101%; in the assay with KM12 colon, 104%.

Regarding `C=CCn1c(SCC(=O)Nc2cccc(C(=O)/C=C/c3ccc(OC)c(OC)c3)c2)nc2ccccc2c1=O`, the growth with RPMI-8226 leukemia is 38.7%; with OVCAR-8 ovarian, 89.5%; in the assay on OVCAR-5 ovarian, 96.1%; in the assay on OVCAR-4 ovarian, 87.6%; with SK-OV-3 ovarian, 108%; in the assay on HS 578T breast, 88.9%. Also, the growth in the assay on NCI/ADR-RES ovarian was 91.8%; in the assay on T-47D breast it was 79.9%; in the assay with BT-549 breast, 97.7%; in the assay with MDA-MB-435 melanoma, 101%; in the assay on SW-620 colon, 74.4%; with MCF7 breast it was 45.4%. Moreover, the values for the growth in the assay on HCT-116 colon, in the assay on HCC-2998 colon and in the assay on KM12 colon were 55.6%, 100% and 91.8%, respectively.

With `CCN1CCN(Cc2ccc(C(=O)Nc3nc4ccc(Oc5ccnc(C(=O)NC)c5)cc4s3)cc2C(F)(F)F)CC1`, the growth was 26.4% in the assay with RPMI-8226 leukemia; 60.8% with OVCAR-8 ovarian; 76.7% in the assay with OVCAR-5 ovarian; 61% in the assay with OVCAR-4 ovarian; 83.7% in the assay with SK-OV-3 ovarian; 70.3% with IGROV1 ovarian. Further, the growth in the assay with HS 578T breast was 51.9%; in the assay on T-47D breast it was 18.7%; in the assay with BT-549 breast, 45.3%; in the assay with MDA-MB-435 melanoma, 46%; with SW-620 colon, -17.2% (active); in the assay with MCF7 breast, 16.3%. The growth is 18% in the assay on HCT-116 colon, 62.8% with HCC-2998 colon and 48.4% in the assay on KM12 colon.

With `CCOC(=O)CC(=O)CSC1=NC2C(NN1)N(C)C(=O)N2C` (centres undefined), the growth with RPMI-8226 leukemia was 56%; in the assay with OVCAR-8 ovarian, 66.8%; with OVCAR-5 ovarian, 88.6%; in the assay on OVCAR-4 ovarian, 88.9%; with SK-OV-3 ovarian, 114%; with IGROV1 ovarian it was 91.2%. The growth in the assay with HS 578T breast is 94.4%; in the assay with T-47D breast, 31.8%; in the assay with BT-549 breast it was 101%; in the assay with MDA-MB-435 melanoma, 94.6%; with SW-620 colon, 75.8%; with MCF7 breast, 10.9%. The growth with HCT-116 colon is 9.01% (active); with HCC-2998 colon, 105%; with KM12 colon, 101%.

For the compound `O=C(Nc1cccc(-c2nc(-c3ccc(NC(=O)c4cccs4)cc3Cl)no2)c1)Nc1ccc(NC(=O)C2CC2)c(C(F)(F)F)c1`, the growth in the assay on OVCAR-8 ovarian is 2.05% (active); in the assay with OVCAR-5 ovarian, -14.6% (active); with OVCAR-4 ovarian, -81.3% (active); with IGROV1 ovarian, -40.4% (active); in the assay with OVCAR-3 ovarian it was -54.2% (active); in the assay with HS 578T breast, -27.1% (active). Moreover, the growth in the assay with NCI/ADR-RES ovarian is 45.5%; in the assay with T-47D breast it was -50.2% (active); with BT-549 breast it was -19.1% (active); in the assay with SW-620 colon, -49.9% (active); in the assay on MCF7 breast, -40% (active); with HCT-116 colon, 1.27% (active). In addition, the growth with HCC-2998 colon was -55% (active); in the assay on KM12 colon, -65.5% (active).

Turning to `O=C1c2c(c3c4ccc(Br)cc4oc3c3[nH]c4ccccc4c23)C(=O)N1CCO`, the growth in the assay on RPMI-8226 leukemia was 43.3%; in the assay with OVCAR-8 ovarian, 50.4%; in the assay on OVCAR-5 ovarian it was 69.9%; in the assay with OVCAR-4 ovarian it was 89.7%; with SK-OV-3 ovarian it was 37.4%; with HS 578T breast it was 88.5%. Moreover, the growth in the assay with NCI/ADR-RES ovarian is 44.7%; with T-47D breast, 10.5%; in the assay with BT-549 breast, 55.3%; with MDA-MB-435 melanoma, 59%; in the assay with SW-620 colon it was 47%; with MCF7 breast, 18.6%. Also, the growth in the assay on HCT-116 colon is 39.6%; in the assay on HCC-2998 colon, 77.8%; in the assay on KM12 colon it was 65.6%.

As to `CN(C)c1ccc(/C=N/Nc2nc(N/N=C/c3ccc(N(C)C)cc3)nc(N3CCOCC3)n2)cc1`, the growth with RPMI-8226 leukemia is 35%; in the assay with OVCAR-8 ovarian, 99%; with OVCAR-5 ovarian, 110%; in the assay on OVCAR-4 ovarian it was 104%; with IGROV1 ovarian, 94.6%; in the assay with OVCAR-3 ovarian, 109%. The growth is 97.6% with HS 578T breast; 99.8% in the assay on NCI/ADR-RES ovarian; 94.7% in the assay with T-47D breast; 106% with BT-549 breast; 104% in the assay with MDA-MB-435 melanoma; 83.8% in the assay with SW-620 colon. The growth in the assay on MCF7 breast is 54.8%; in the assay on HCT-116 colon, 35.7%; in the assay on HCC-2998 colon it was 103%; with KM12 colon it was 104%.

On to `Cc1ccc(-c2cc(-c3cccc4ccccc34)n3c(n2)nc2ccccc23)cc1`, for which the growth in the assay on RPMI-8226 leukemia is 65.2%; in the assay on OVCAR-8 ovarian, 58.4%; in the assay with OVCAR-5 ovarian, 92.7%; in the assay on OVCAR-4 ovarian, 79.6%; in the assay on SK-OV-3 ovarian it was 100%; in the assay on IGROV1 ovarian, 59.5%. Besides, the growth in the assay on HS 578T breast was 56.5%; in the assay with T-47D breast, 54.1%; in the assay on BT-549 breast, 69.1%; with MDA-MB-435 melanoma, 65%; in the assay with SW-620 colon it was 45.2%; in the assay with MCF7 breast, 22.6%. Further, the growth in the assay on HCT-116 colon is 43.4%; in the assay with HCC-2998 colon, 92%; with KM12 colon, 78.9%.
